PubChem BioAssay
Unmarked numbers belong to inactive results. Where a call stands in place of a potency, no number is given. For part of these data: Potency and affinity values are given separately. Activity calls are given as the source filed them. Unless noted, the rule behind the calls is not given here.

Tests used:
[1] = antimalarial activity against Dd2 strain (AID 2302;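 active = growth inhibition above 50% at the single 2 µM test dose, taken to imply half-maximal potency below 2 µM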); conditions: P. falciparum Dd2 in RBCs, LDH growth readout, 72 h; at 2 µM; hits give high values
[2] = HepG2 cytotoxicity, primary screen, cytotoxicity control for P. falciparum antimalarial project, cell-based, ATP luminescence (AID 2303;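 active = inhibition above 50%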); conditions: HepG2 viability, 24-48 h, at 10 µM, hits give high values
[3] = target: L-lactate dehydrogenase (Plasmodium falciparum (isolate CDC / Honduras)) (UniProt Q27743); assay: PfLDH activity inhibition – cell lysate, 3D7 strain, counter-screen for P. falciparum growth inhibition project (AID 2304); conditions: P. falciparum 3D7 crude extract, LDH APAD/NBT absorbance; at 2 µM; hits give high values
[4] = inhibition of 3D7 malaria parasite growth – strain 3D7 (AID 2306); conditions: P. falciparum 3D7 erythrocytic growth, LDH absorbance, 72 h; at 2 µM; hits give high values
[5] = target: Calcium-dependent protein kinase 1 (Plasmodium falciparum (isolate 3D7)) (UniProt P62344); assay: PfCDPK1 kinase inhibitors, biochemical, TCAMS library (AID 1159585; cut-off not given, nearly all actives have IC50 up to about 0.98 µM;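 note: inhibitors leave more ATP so luminescence rises with inhibition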); conditions: recombinant PfCDPK1, Kinase-Glo ATP depletion luminescence
[6] = target: Plasmodium falciparum protein kinase 6 (PK6, PF3D7_1337100) (UniProt Q8IDW1); assay: PfPK6 kinase inhibitors, biochemical, TCAMS library (AID 1159586); conditions: recombinant PfPK6, Kinase-Glo ATP depletion luminescence
[7] = target: Protein kinase 7 (PK7), Plasmodium falciparum 3D7 (PF3D7_0213400) (UniProt Q7YTF7); assay: inhibition of Plasmodium PK7 catalytic activity – biochemical, TCAMS antimalarial set, Kinase-Glo luminescence (AID 1159587); conditions: recombinant PfPK7, Kinase-Glo ATP depletion luminescence
[8] = target: Calcium-dependent protein kinase 4 (Plasmodium falciparum (isolate 3D7)) (UniProt Q8IBS5); assay: PfCDPK4 kinase inhibitors, biochemical, TCAMS library (AID 1159588; cut-off not given, nearly all actives have IC50 up to about 0.91 µM); conditions: recombinant PfCDPK4, Kinase-Glo ATP depletion luminescence
Calcium-dependent protein kinase 4 (Plasmodium falciparum (isolate 3D7)), sequence (Q8IBS5 whole entry, looked up): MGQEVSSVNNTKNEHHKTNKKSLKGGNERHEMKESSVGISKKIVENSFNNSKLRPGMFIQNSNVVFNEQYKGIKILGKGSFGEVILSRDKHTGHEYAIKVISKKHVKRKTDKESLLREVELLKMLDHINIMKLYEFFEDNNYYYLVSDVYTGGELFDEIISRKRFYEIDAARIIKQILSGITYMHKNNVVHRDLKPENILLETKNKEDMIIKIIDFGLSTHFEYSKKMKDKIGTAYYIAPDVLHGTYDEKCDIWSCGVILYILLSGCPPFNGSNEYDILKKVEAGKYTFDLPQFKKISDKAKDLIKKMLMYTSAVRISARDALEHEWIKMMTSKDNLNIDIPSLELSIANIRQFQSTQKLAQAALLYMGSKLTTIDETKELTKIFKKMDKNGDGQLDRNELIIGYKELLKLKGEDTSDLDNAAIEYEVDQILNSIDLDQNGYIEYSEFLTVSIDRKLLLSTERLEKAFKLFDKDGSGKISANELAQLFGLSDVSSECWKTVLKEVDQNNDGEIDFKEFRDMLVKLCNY

Plasmodium falciparum protein kinase 6 (PK6, PF3D7_1337100), sequence (Q8IDW1 1-305): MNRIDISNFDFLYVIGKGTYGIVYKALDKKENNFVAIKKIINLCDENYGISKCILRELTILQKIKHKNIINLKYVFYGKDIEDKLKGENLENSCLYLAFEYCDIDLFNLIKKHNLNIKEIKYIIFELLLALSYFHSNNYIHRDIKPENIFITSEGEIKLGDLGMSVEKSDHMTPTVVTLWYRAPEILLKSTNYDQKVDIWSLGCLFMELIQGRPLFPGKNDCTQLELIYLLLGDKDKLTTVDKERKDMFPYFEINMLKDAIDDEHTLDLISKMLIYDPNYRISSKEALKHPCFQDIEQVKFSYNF
Calcium-dependent protein kinase 1 (Plasmodium falciparum (isolate 3D7)), sequence (P62344 whole entry, looked up): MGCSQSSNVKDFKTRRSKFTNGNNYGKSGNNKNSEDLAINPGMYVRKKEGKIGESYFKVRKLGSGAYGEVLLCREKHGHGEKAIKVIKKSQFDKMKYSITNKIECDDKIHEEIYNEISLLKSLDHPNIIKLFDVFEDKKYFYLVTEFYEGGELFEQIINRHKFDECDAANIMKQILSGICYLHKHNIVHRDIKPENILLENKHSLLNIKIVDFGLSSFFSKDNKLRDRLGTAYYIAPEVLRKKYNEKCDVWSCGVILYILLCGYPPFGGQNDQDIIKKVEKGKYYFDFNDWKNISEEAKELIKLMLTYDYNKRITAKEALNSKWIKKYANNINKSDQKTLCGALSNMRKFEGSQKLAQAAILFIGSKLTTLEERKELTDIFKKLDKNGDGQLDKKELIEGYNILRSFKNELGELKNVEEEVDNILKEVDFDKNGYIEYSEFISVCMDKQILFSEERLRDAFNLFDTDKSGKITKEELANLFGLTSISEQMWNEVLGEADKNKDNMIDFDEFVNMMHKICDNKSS
Protein kinase 7 (PK7), Plasmodium falciparum 3D7 (PF3D7_0213400), sequence (Q7YTF7 1-343): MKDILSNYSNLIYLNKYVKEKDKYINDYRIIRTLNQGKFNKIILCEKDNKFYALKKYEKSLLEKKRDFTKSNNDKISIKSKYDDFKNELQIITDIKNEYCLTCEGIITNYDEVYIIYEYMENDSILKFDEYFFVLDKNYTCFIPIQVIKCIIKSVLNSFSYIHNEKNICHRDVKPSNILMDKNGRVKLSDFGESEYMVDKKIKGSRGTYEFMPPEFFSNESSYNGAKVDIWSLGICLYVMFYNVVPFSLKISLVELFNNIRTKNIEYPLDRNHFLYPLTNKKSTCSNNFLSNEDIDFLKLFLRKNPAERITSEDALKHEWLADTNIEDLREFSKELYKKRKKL
L-lactate dehydrogenase (Plasmodium falciparum (isolate CDC / Honduras)), sequence (Q27743 whole entry, looked up): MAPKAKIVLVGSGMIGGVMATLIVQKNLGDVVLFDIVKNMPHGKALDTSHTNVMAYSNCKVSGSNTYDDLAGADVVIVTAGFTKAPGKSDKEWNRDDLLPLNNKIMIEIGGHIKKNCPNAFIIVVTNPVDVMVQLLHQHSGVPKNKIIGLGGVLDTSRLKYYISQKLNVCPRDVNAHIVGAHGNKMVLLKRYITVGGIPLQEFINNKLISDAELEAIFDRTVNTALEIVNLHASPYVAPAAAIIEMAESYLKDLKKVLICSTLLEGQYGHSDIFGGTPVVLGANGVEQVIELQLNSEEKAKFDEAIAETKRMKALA

Row | Compound | growth inhibition [1] | inhibition [2] | inhibition [3] [%] | growth inhibition [4] | outcome [5] | outcome [6] | outcome [7] | outcome [8]
1 | O=C(N[C@H]1CCN(CCc2ccc(O[C@H]3CCNC3)c(Br)c2)C1)c1ccc(Cl)c(Cl)c1 | 0% | 28% | -4 | 100% (active) | inactive | inactive | inactive | inactive
2 | O=C(Nc1ccc(OC2CCN(Cc3ccccc3)CC2)c(Cl)c1)c1ccsc1 | 92% (active) | 3% | 4 | 87% (active) | inactive | inactive | inactive | inactive
3 | CCCN(C(=O)c1ccccc1C)c1nnc(-c2ccccc2C)s1 | 65% (active) | 16% | -7 | 90% (active) | inactive | inactive | inactive | inactive
4 | Nc1ncc(-c2ccsc2)c2ccc(-c3cc(NCc4ccccc4)ncn3)cc12 | 86% (active) | 0% | 3 | 101% (active) | inactive | inactive | inactive | inactive
5 | CCc1ccc(CN2CCC(CNC(=O)c3cc(-c4cccc(Cl)c4)cs3)C2)cc1 (configuration not stated) | 19% | 27% | 4 | 88% (active) | inactive | inactive | inactive | inactive
6 | Cc1nc2ccccn2c1C1(O)C(=O)Nc2c(Cl)cc(Cl)cc21 (configuration not stated) | 62% (active) | -11% | -3 | 95% (active) | inactive | inactive | inactive | inactive
7 | CC(CCON1C(N)=NC(N)=NC1(C)C)c1ccc(Cl)cc1 (configuration not stated) | 97% (active) | 64% (active) | -5 | 93% (active) | inactive | inactive | inactive | inactive
8 | CCOC(=O)c1ccc(NC(=O)N[C@@H](Cc2ccccc2)C(=O)NC2CCN(Cc3ccc(OCCCN(C)C)cc3)C2)cc1 (some centres not stated) | 8% | 5% | 0 | 91% (active) | inactive | inactive | inactive | inactive
9 | CS(=O)(=O)CCNCc1cccc(-c2cc3c(Nc4ccc(OCc5cccc(F)c5)c(Cl)c4)ncnc3s2)c1 | 97% (active) | 5% | 1 | 101% (active) | inactive | inactive | inactive | inactive
10 | CCCC(C)N(Cc1ccc(C(C)(C)C)cc1)C(=O)c1ccc(OC)cc1 (configuration not stated) | 98% (active) | 7% | -2 | 100% (active) | inactive | inactive | inactive | inactive
11 | Nc1nc2c(ncn2COC2COP(=O)(O)OC2)c(=O)[nH]1 (configuration not stated) | 54% (active) | 7% | 7 | 81% (active) | inactive | inactive | inactive | inactive
12 | O=C(Nc1ccc(Cn2nc(Cl)c(N3CCNCC3)cc2=O)cc1)Nc1ccc(-c2ccccc2)cc1 | 49% | 99% (active) | -3 | 97% (active) | inactive | inactive | inactive | inactive
13 | O=c1cc(NC[C@@H]2CCC[C@@H]2NCc2ccc(Cl)c(Cl)c2)[nH]c2ccccc12 | 75% (active) | 9% | -1 | 100% (active) | inactive | inactive | inactive | inactive
14 | CC(CN1CCN(C)CC1)C(=O)Nc1ccc(-c2ccc(-c3nc4ccccc4[nH]3)cc2)cc1 (configuration not stated) | 87% (active) | 13% | 4 | 92% (active) | inactive | inactive | inactive | inactive
15 | CS(=O)(=O)c1cccc2sc(N3CCN(C(=O)c4ccc([N+](=O)[O-])o4)CC3)nc12 | 61% (active) | -26% | -4 | 84% (active) | inactive | inactive | inactive | inactive
16 | CCn1c(-c2nonc2N)nc2c(C#CC(C)(C)O)ncc(OCCNCCc3ccc(OC)cc3)c21 | 44% | 4% | -7 | 91% (active) | inactive | inactive | inactive | inactive
17 | COc1ccc(-c2ccc(CNCc3ccc(F)cc3)cc2)cc1S(=O)(=O)NCCN1CCCC1 | 33% | 24% | 3 | 98% (active) | inactive | inactive | inactive | inactive
18 | Cc1nc2c(Nc3nc(-c4ccncc4)cs3)ncnc2n1-c1ccccc1Cl | 96% (active) | 14% | 0 | 97% (active) | inactive | inactive | inactive | inactive
19 | COCCNC(=O)C(CNC(=O)c1ccc2c(c1)OCO2)NC(=O)c1ccc(-c2ccccc2)cc1 (configuration not stated) | 3% | 14% | 1 | 90% (active) | inactive | inactive | inactive | inactive
20 | O=C(NC1CCN(Cc2ccccc2)CC1)c1csc2nc(-c3ccc(Cl)cc3)cn12 | 14% | 19% | -10 | 98% (active) | inactive | inactive | inactive | inactive
21 | NC(=O)c1cccc(-n2ccc3cc(CNC4Cc5ccccc5C4)ccc32)c1 | 7% | 17% | -1 | 88% (active) | inactive | inactive | inactive | inactive
22 | Cc1ccc(CNC(=O)[C@H](Cc2ccccc2)Nc2ccnc(NCC3CCCCC3)n2)cc1 | 61% (active) | 84% (active) | -2 | 92% (active) | inactive | inactive | inactive | inactive
23 | CCN(CC)CCN(Cc1ccc(-c2ccc(Cl)s2)cc1)C(=O)Cn1c(CCc2cccc(F)c2F)nc(=O)c2ccccc21 | 27% | 24% | -4 | 96% (active) | inactive | inactive | inactive | inactive
24 | Cc1cc(-c2c[nH]c3ncc(-c4cccc5ncccc45)cc23)ccc1C(=O)O | 77% (active) | 31% | -7 | 99% (active) | inactive | inactive | inactive | inactive
